# AMA1 RON2 block: inhibitors of Plasmodium falciparum AMA1-RON2 interaction; AlphaScreen AMA1-biotinylated RON2 peptide binding; Potency, µM (titrated, usually from 58.2 µM), for the others: at the top dose activity change, negative = inhibition, actives largely listed as inhibitors; 0.2% of 360,000 active; active means well fitted inhibition curve with a large enough effect; inconclusive means small, poorly fitted or top-dose-only effect; inactive means no such curve, though single readings can be large or run the other way;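 further: potency means the concentration at half of the fitted maximal effect; 0% = vehicle wells and -100% = peptide control; nearly all actives have a fitted effect of over 45% in size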
#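 AMA1 (3D7) with his tag at 25 nM final met compounds first, then biotinylated RON2 peptide at 25 nM; detection used donor plus acceptor beads, 10 µg/mL apiece, read by AlphaScreen after 30 min at room temperature.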
# Cycloheximide cs: counter-screen for Shiga toxin inhibitors: cycloheximide protein synthesis inhibition; cell reporter, cycloheximide protein synthesis inhibition counterscreen; max response, %; 12% of 300,000 active; AID 2314; in the data active means max response mostly above about 13%, no sharp cut-off; inactive means mostly below about 14%; further: read at 38.3 µM for the half of the compounds with a filed dose; 0% is about no effect
# LASV entry inh: Lassa virus entry inhibition; Lassa virus pseudotype entry inhibition, cell reporter; Potency, µM (highest dose often 37.9 µM), for inactives: top-dose activity change, negative = inhibition, actives largely listed as inhibitors; 1.2% of 300,000 active; calls by dose curve; tested in HEK293 cells; further: potency means the concentration at half of the fitted maximal effect; on the % scale 0 is the no-effect control and ±100 the full control effect; nearly all actives have a fitted effect of over 50% in size
# Marburg entry inh: Marburg virus entry inhibition | AID 540276 | Potency, µM (doses to about 37.8 µM), without a hit: top-dose activity change, negative = inhibition, usual class: inhibitors | 1.8% of 300,000 active | Marburg virus pseudotyped entry inhibition, cell reporter; calls by dose curve; tested in HEK293 cells; further: potency means the concentration at half of the fitted maximal effect; on the % scale 0 is the no-effect control and ±100 the full control effect
# Shiga toxin inh: inhibitors of Shiga toxin in Vero cells; AID 2315; Vero cells, Shiga toxin protein synthesis inhibition reporter; 9.2% of 290,000 active; inhibition, % at 38.7 µM; in the data active means inhibition mostly above about 28%, no sharp cut-off; inactive means mostly below about 43%; further: 0% is about no effect
# * marks the source's active call; other numbers are inactive results; ? = inconclusive; nt = no result given; [ ] = dose if it differs, or a comment. Many of the other results were omitted from the sample, so hits are more common in it than they were.
SMILES,AMA1 RON2 block,Cycloheximide cs,LASV entry inh,Marburg entry inh,Shiga toxin inh
O=C(CSc1nc(O)c(C/C=C/c2ccccc2)c(=O)[nH]1)Nc1cccc(F)c1,nt,nt,-4%[46.1 µM],5%[46.1 µM],nt
c1ccc(CSCc2cn3ccsc3n2)cc1,-11%,39*,2%,19%,12*
OC1CNc2c(ccc3ccccc23)C1 (stereo not drawn),-12%,nt,29%[46.1 µM],7%[46.1 µM],nt
O=C(CSc1nnc(CNC(=O)c2c(F)cccc2Cl)o1)Nc1cccc(F)c1,nt,nt,17%[46.1 µM],?,nt
N#CC(C#N)=Cc1ccccc1OCc1ccccc1,nt,43*,nt,nt,23
COc1ccc(C(=O)Nc2ccc(Cl)cc2F)cc1S(=O)(=O)N1CCCC1,-6%,nt,nt,nt,nt
O=C(Cn1nnc(-c2cccs2)n1)OC1CCCCC1,17%,18*,0%,?,17
COCCCN(C(=O)c1cc2c(s1)CCCCC2)c1c(N)n(Cc2ccccc2)c(=O)[nH]c1=O,-12%,nt,10µM*,-17%[46.1 µM],nt
COC(=O)NC1CC2C=CC1C1C=CC21 (stereo not drawn),-1%,nt,nt,nt,nt
O=C(Nc1nnc(SCc2ccccc2F)s1)C1=COCCO1,-4%,57*,24%[46.1 µM],?,116*
CCC(C(=O)NC1CCCC1)n1c(C2CCCC2)nc2ccccc21 (stereo not drawn),-10%,nt,nt,nt,nt
CN(C)S(=O)(=O)c1cccc(NC(=O)Cc2ccc(Cl)cc2)c1,4%,-3,13µM*,-17%,1
CCOc1cccc(C(=O)NC(=S)Nc2cccc(NC(=O)c3ccccc3Cl)c2)c1,9%,14*,?,?,24
COc1ccc(CNC(=O)COC(=O)CCc2c[nH]c3ccccc23)cc1,12%,9,nt,nt,-2
CC(C)(C)C(=O)NCC12C=CC(O1)C1C(=O)N(c3ccccc3)C(=O)C12 (stereo not drawn),-2%,-1,-1%,-4%,7
CC(C)(C)OC(=O)N1CCC[C@H]1c1nnc(SCc2ccc(Cl)cc2Cl)o1,22%,-3,?,8.9µM*,30
COc1ccc(-n2cc(CNCCc3cnc[nH]3)c(-c3cccc(F)c3)n2)cc1,30%,41*,?,-2%[46.1 µM],67
CCc1cccc(NC(=S)N2CCC(c3ccccc3)C2)c1 (stereo not drawn),1%,65*,?,?,74*
CSc1ncc(CN2CCN(C3CCCCC3)C(CCO)C2)cn1 (stereo not drawn),2%,2,17%[46.1 µM],4%[46.1 µM],3
N#C/C(=C\c1ccc[nH]1)C(=O)NCC1CCCO1 (stereo not drawn),?,25*,?,?,38
CCOC(=O)Cc1csc(N/N=C/c2ccc(Cl)cc2)n1,25%,31*,-9%,?,53*
CCN1CCN(CC(=O)N2CCCC(C(=O)c3ccc(Oc4ccccc4)cc3)C2)CC1 (stereo not drawn),-19%,25*,nt,nt,56*
Cc1ccc(Nc2cc(C)nn2-c2nc(C)cc(=O)[nH]2)cc1,52%,10,1.6µM*,2.8µM*,-16
CN(C)C(CNc1ncnc2sc3c(c12)CCCC3)c1ccco1 (stereo not drawn),-13%,15*,1%,?,20
CCn1cc(S(=O)(=O)c2cc(C)cc(C)c2)c(=O)c2cc(F)c(N3CCN(c4ccccc4)CC3)cc21,nt,nt,-3%[46.1 µM],nt,nt
SMILES,AMA1 RON2 block,Cycloheximide cs,LASV entry inh,Marburg entry inh,Shiga toxin inh
Cc1ccc(CSc2cn(CC(=O)N3CCCCCC3)c3ccccc23)cc1,nt,nt,8.9µM*,nt,nt
Cc1ccc(C)c(/C=N/Nc2nc3ccccc3c(=O)n2O)c1,93%,22*,1%,-23%,34*
O=C(Nc1ccc(S(=O)(=O)Nc2ncccn2)cc1)C12CC3CC(CC(Cl)(C3)C1)C2,-2%,nt,-20%[46.1 µM],0%[46.1 µM],nt
CC(=O)Nc1ccc(SCC(=O)Nc2sccc2C#N)cc1,5%,33*,19%,24%[46.1 µM],63*
C[C@@H]1O[C@@H](O[C@H]2C[C@@H](O)[C@]3(CO)[C@H]4[C@H](O)C[C@]5(C)[C@@H](C6COC(=O)C6)CC[C@]5(O)[C@@H]4CC[C@]3(O)C2)[C@H](O)[C@H](O)[C@H]1O (stereo partly drawn),0%,-9,1.6µM*,?,-24
CC(C)N1CCC(N2CCN(Cc3ccc(-c4ccccc4Cl)o3)CC2CCO)CC1 (stereo not drawn),0%,-1,?,?,-8
CN(CCC#N)C(=O)COC(=O)c1c2c(nc3ccccc13)/C(=C/c1ccco1)CC2,-17%,38*,0%,0%,23
CCOC(=O)c1c(C)[nH]c(C(=O)COC(=O)/C=C/c2ccc(OC(F)F)cc2)c1C,8%,-1,-2%,-7%,-9
N#CC1CC(c2ccccc2)=NN1c1ccccc1[N+](=O)[O-] (stereo not drawn),-1%,48*,?,?,113*
CC(=O)c1cnc(Nc2ccccc2)s1,39%,34*,29%,-5%,44
O=C(CCS(=O)(=O)Cc1ccccc1)Nc1ncc([N+](=O)[O-])s1,-12%,39*,8%[46.1 µM],?,58*
Cc1ccc(-c2nn(-c3ccccc3)cc2/C=N/NC(=O)CSc2nnc(C)n2-c2ccccc2)cc1,-2%,36*,?,-29%,54*
CCNC(=S)Nc1ccc(Cl)cc1,-1%,-1,5%,1%,12
Cc1ccc2c(C)c(C(=O)N(Cc3ccc(N(C)C)cc3)C3CCS(=O)(=O)C3)oc2c1 (stereo not drawn),18µM*,1,nt,nt,5
NC(=O)NC(=O)CSc1nc2sc(-c3ccccc3)cc2c(=O)n1-c1ccccc1,-7%,11*,-10%[46.1 µM],4%[46.1 µM],20
CCOC(=O)C1CCN(c2cc3c(cc2NC(=O)c2ccccc2Cl)n(C)c(=O)n3C)CC1,-4%,-1,2.5µM*,?,-7
c1ccc(CCn2cccc2)nc1,12%,nt,2%,8%,nt
O=C1NC(c2ccc(Cl)cc2)Oc2ccccc21 (stereo not drawn),24%,1,nt,nt,1
O=C(Nc1c(-c2ccccc2)nc2ccccn12)c1cccc(F)c1,4%,-4,-20%[46.1 µM],2%[46.1 µM],17
CC(C)CCn1cnc2c(NCc3ccccc3)ncnc21,6%,29*,3%,?,37
CCOC(=O)c1cnc2ccc(C)cc2c1Nc1ccc(N2CCOCC2)cc1,14µM*,6,?,?,-7
OC(COC1CCCCC1)CN1CCCCC1 (stereo not drawn),-8%,-7,19%[46.1 µM],1%[46.1 µM],18
COc1cc(/C=C2/CCCC(C(=O)C(F)(F)F)=C2O)ccc1O,8%,1,7%,5%[46.1 µM],17
Nc1nc(Nc2ccccc2F)nc(N2CCOCC2)c1[N+](=O)[O-],4%,9,26%,?,20
O=Nc1c(-c2ccccc2)cc2ccccn12,6%,48*,nt,nt,130*
SMILES,AMA1 RON2 block,Cycloheximide cs,LASV entry inh,Marburg entry inh,Shiga toxin inh
Cc1cc(N2C(=O)C(O)=C(C(=O)c3ccc(C)o3)C2c2cccs2)no1 (stereo not drawn),?,1,-13%,-5%,7
CC(C)(C)NC(=O)COC(=O)c1snc(C(=O)NC2CCCCC2)c1N,1%,18*,?,-13%,37*
Cc1nn(C)c(C)c1CCC(=O)NC1CC(C)(C)Cc2c1cnn2-c1ccccc1 (stereo not drawn),3%,1,8%,-1%,-9
CC1CCC/C(=C\Nc2ccc(O)cc2)C1=O (stereo not drawn),1%,52*,-1%,17%,80*
COCCNC(=O)C(=O)N/N=C(\C)CC(=O)Nc1cccnc1,47%,13*,-10%,-15%[46.1 µM],-2
O=c1cc(-c2ccccc2)oc2cccc(O)c12,-12%,nt,nt,nt,nt
COCC(=O)Nc1cc(C(=O)Nc2ccccc2)ccc1Cl,nt,36*,nt,nt,107*
